Screening results deposited in PubChem by The Scripps Research Institute Molecular Screening Center.
TTR transcr act = activators of transthyretin transcription. SH-SY5Y TTR promoter Gaussia luciferase, luminescence; 100% = recombinant luciferase protein wells. activation, % at 16.7 µM. actives 1.3% (n = 92,000). AID 1117267;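 active means activation above the mean of all tested compounds plus 3 SD, cut at about 9.5% in these data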;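 further: cells exposed to compounds for one day before reading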
TTR inh HuH7 = HuH7 TTR transcription inhibition, counter-screen | shares compounds with TTR transcr act | HuH7 TTR promoter-Gaussia luciferase reporter, luminescence | inhibition, % at 16.7 µM | actives 4% (n = 1,100) | AID 1117279;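 active means average inhibition above the solvent-only control wells' mean plus 3 SD, cut at about 15% in these data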;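 further: inhibitors lower well luminescence so higher value means more inhibition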
TTR up confirm = human TTR transcription activation, confirmation. shares compounds with TTR transcr act. AID 1117280. activation, % at 16.7 µM. SHSY5Y TTR promoter Gaussia luciferase, luminescence; 100% = purified Lucia enzyme wells, no cells. 1,100 tested, under 10 active;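 active means mean activation above a set limit taken from the earlier primary screen, cut at about 11% in these data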
Large screens that a line does not name were inactive (follow-up assays come after a bar, where shown). This excerpt belongs to a sample that is enriched for hits.

O=C(Nc1cn(-c2ccccc2)nc1-c1ccc(Cl)cc1)c1ccccc1	none
CC1CCN(c2ncccc2C(=O)O)CC1	none
COCCNC(=O)C1c2cc(OC)c(OC)cc2C(=O)N(C)C1c1cccnc1 (configuration not stated)	none
COc1ccc(C(=O)NCC(=O)OCC(=O)NCc2cccs2)cc1	none
COc1ccc(Nc2nc(C)cc(C)c2C(N)=O)cc1	none
C[C@H]1[C@@H](OC(=O)N2CCN(c3ccccc3)CC2)CC[C@@]23CCCN2C(=O)CCC[C@@H]13	none
Cc1ccc2nc(-c3sc4nc(C)ccc4c3N)[nH]c2c1	none
Cn1ccsc1=NC(=O)c1ccccc1F	none
Cc1cc(NC(=O)CS(=O)(=O)c2cn(Cc3cccc(Cl)c3)c3ccccc23)no1	none
O=C(CSc1nnc(CNC(=O)c2c(F)cccc2F)o1)Nc1ccc2c(c1)OCO2	none
CN(C)CC(CCC(CN(C)C)C(O)(c1ccccc1)c1ccccc1)C(O)(c1ccccc1)c1ccccc1 (configuration not stated)	TTR transcr act 11 | TTR inh HuH7 53 | TTR up confirm inactive
COc1ccccc1N1CCN(C(=O)CSc2nc3ccccc3nc2N2CCC(C)CC2)CC1	none
CSc1ccccc1NC(=O)CN(C)CC(=O)Nc1ccc(Cl)cc1F	none
COc1ccccc1CCC(=O)OCC(=O)Nc1c(C)nn(-c2ccccc2)c1C	none
O=C(Nc1ccc(OC(F)(F)F)cc1)Nc1c(-c2ccccc2)nc2ncccn12	none
Cc1cc(C)c(C(=O)CC(=O)c2cccnc2)c(C)c1	TTR transcr act 15.4 | TTR inh HuH7 inactive | TTR up confirm inactive
COc1ccc(-n2c(N)c(C(=O)NCc3cccnc3)sc2=S)cc1	TTR transcr act 9.9 | TTR inh HuH7 inactive | TTR up confirm inactive
Cc1ccc(S(=O)(=O)NCCNC(=O)c2ccc(C)nc2)cc1	none
COc1ccc([C@H]2CC(=O)C[C@@H](CCn3cc(-c4nccn4C)nn3)O2)cc1	none
O=C(CCCc1ccccc1)NC1CCSC1=O (configuration not stated)	none
COc1ccc(C(c2c(NC(=O)c3ccco3)sc(C)c2C)N2CCOCC2)cc1 (configuration not stated)	TTR transcr act 13.8 | TTR inh HuH7 inactive | TTR up confirm inactive
O=C(Cn1cnc2ccccc2c1=O)NCCC(=O)N1CCN(Cc2ccccc2)CC1	none
COc1ccccc1CNC(=O)C1CCN(S(=O)(=O)c2ccc3c(c2)C(C)(C)C(=O)N3C)CC1	none
COc1cc(NC(=S)N(C)C)c(OC)cc1Cl	none
CSc1ccc(CN2CCN(C(=O)c3ccc([N+](=O)[O-])cc3)CC2)cc1	none
COc1ccc(NC(=O)CNC(=O)Cc2ccccc2)cc1	none
CC(C)(C)OC(=O)CNC(=O)c1[nH]cnc1C(=O)NCC(=O)OCc1ccccc1	none
CC[C@@H](NC(=O)[C@@H](Cc1ccccc1)NC(=O)CC[C@H]1O[C@@H](n2ccc(=O)[nH]c2=O)[C@H](O)[C@@H]1O)c1ccccc1	none
COc1cccc(CN2CCN(Cc3cccc(Br)c3)CC2)c1OC	none
Cc1ccc(Cc2c(-c3ccccc3)nc3ccc(Br)cn23)cc1	none
COc1ccc(C(=O)NCN2CCN(c3ccccc3)CC2)cc1OC	none
O=C(CSc1nnc(CNC(=O)c2c(F)cccc2F)o1)Nc1ccc2c(c1)OCCO2	TTR transcr act 11 | TTR inh HuH7 inactive | TTR up confirm inactive
CN(CCc1ccccn1)C(=S)Nc1cccc(S(=O)(=O)N(C)C)c1	none
Cc1nn(C(C)C(=O)NC2CCC(C)CC2)c(=O)c2nn(-c3ccccc3)c(C)c12 (configuration not stated)	none
O=C(NC1CCCCC1)C(c1ccnc2ccccc12)n1c(=O)c(-c2ccccc2)nc2ccccc21 (configuration not stated)	none
C[C@]12C(=O)N(c3cccc(F)c3)C(=O)N1[C@H]1c3ccccc3OC[C@@H]1[C@H]2c1ccccc1	none
Cc1ccc(CCNC(=O)CN(C)S(=O)(=O)c2ccc3c(c2)c(=O)n(C)c(=O)n3C)cc1	none
Cn1c(=O)c2c(nc(CN3CCN(C(=O)c4ccco4)CC3)n2CCCO)n(C)c1=O	none
COCC(=O)Nc1cc(OC)ccc1OC	none
Cn1cnnc1SCC(=O)Nc1ccc(Cl)cc1	TTR transcr act 13 | TTR inh HuH7 inactive | TTR up confirm inactive
CC(Oc1ccccc1)C(=O)N1CCCc2ccccc21 (configuration not stated)	TTR transcr act 10 | TTR inh HuH7 inactive | TTR up confirm inactive
S=c1nc(-c2ccccc2)n(CCN2CCOCC2)c2c1CCCC2	none
O=C1CC(c2ccc3ccccc3c2)N=C2N(Cc3ccc4c(c3)OCO4)C/C(=C/c3ccccc3)N12 (configuration not stated)	none
CCCn1c(=O)c(C(=O)NCc2ccccc2)c(O)c2ccccc21	none
CC(=O)Nc1ccc(S(=O)(=O)Nc2ccccc2C(=O)N2CCCC2)cc1	none
Cn1c(=O)c2c(ncn2CC(O)CNc2ccc(F)cc2)n(C)c1=O (configuration not stated)	TTR transcr act 15.6 | TTR inh HuH7 inactive | TTR up confirm inactive
